Inconclusive results are not listed. Entries that show only a call come without a potency. Active and inactive are the calls of the source. Calls follow the shape of the dose curve; as a rule, active = well fitted inhibition curve with a large enough effect; inconclusive = small, poorly fitted or top-dose-only effect; inactive = no such curve, though single readings can be large or run the other way.
Target: M-phase phosphoprotein 8 (Homo sapiens) (UniProt Q99549)
Assay: qHTS Validation Assay for Inhibitors for MPP8 Chromodomain Interactions with Methylated Histone Tails (AID 488949); also: nearly all actives have a fitted effect of over 55% in size
Settings: AlphaScreen MPP8 binding to H3K9me3 peptide; series mostly up to 57.1 µM
Description: As our understanding of epigenetics expands, it is becoming clear that players in this field are potential targets for drug development. This area of epigenetic therapy has established applications for the treatment of cancer and neurological diseases. We have been involved in this field for a number of years and have performed high-throughput screens to identify the first small molecule inhibitors of protein methyltransferases. These methyltransferases target multiple substrates, and thus regulate many arms of an epigenetic pathway. The methylation of different substrates often generates docking sites for effector proteins that harbor binding domains (chromo, tudor, PHD, MBT and ANK repeats). It has been proposed that the binding sites generated for different proteins by these post-translational modifcations mediate downstream effects on chromatin. Consistent with this theory, di- and tri-methylation of histone H3K9 facilitates the binding of heterochromatin protein HP1. The HP1 protein harbors a chromodomain that is responsible for the methyl-dependent interaction between HP1 and lysine 9 of histone H3. HP1 was first described in flies as a heterochromatin associated protein that can regulate gene silencing. It harbors a chromodomain that binds H3K9me3. In addition, it harbors a chromoshadow domain that interacts with a large number of proteins that are involved in heterochromatin formation and gene repression. There are three highly related HP1 isoforms. All three variants are associated with pericentric heterochromatin and it is not clear whether they have specific or redundant functions. MPP8 is also involved in the repression of gene in euchromatic regions (unpublished data) and like HP1 its chromodomain binds H3K9me3. MPP8 harbors an ankyrin repeat region that is likely involved in binding and recruiting interacting proteins with transcriptional repressive function, much like the chromoshadow domain of HP1 does. We hypothesize that by inhibiting specific protein-protein interactions we will be able to develop compounds that block a single arm of an epigenetic pathway. The specificity attained by blocking a single protein-protein interaction will be far greater than that attained by blocking the enzyme that regulates one of many interactions. Low-affinity protein-protein interactions (Kd in the single- to double-digit micromolar range) such as those discussed here have been very difficult to assay by traditional techniques such as fluorescence polarization or fluorescence resonance energy transfer. We have developed a sensitive chemiluminescence-based assay (Quinn, et al. 2009), which serves as the starting point for this project. The following is a validation assay to identify lead compounds that can block methyl-dependent protein-protein interactions (specifically MPP8), which can be used as probes to analyze these methyl-driven interactions and perhaps even developed into targeted epigenetic therapies. Assay Provider: Mark T. Bedford, MD Anderson Screening Center PI: Austin, C.P. Screening Center: NIH Chemical Genomics Center [NCGC]
To each well, 2 uL of MPP8 protein (final 50 nM) and 1 uL biotinylated histone peptide trimethylated at Lys9 [b-H3(1-18)K9me3] (final 50 nM) was added in 1x PBS buffer, pH 7.4, containing 0.01% Tween-20 using a nanoliter dispenser. Formation of a protein-peptide complex proceeded at room temperature for 30 min. A Kalypsys pin-tool was employed to transfer 23 nL of library compound solution in DMSO to each well. Aurintricarboxylic acid (ATA) was used as an intraplate control with a 12-point titration in duplicate. Following a 30 min incubation of the protein-peptide complex with compounds at room temperature, a mixture of 40 ug/mL each streptavidin-coated donor and nickel chelate acceptor AlphaScreen beads (final 10 ug/mL) was added in a 1 uL dispense for a final volume of 4 uL. Plates were incubated protected from the light for 30 min at room temperature. […]
Potency is read from the fitted curve at half-maximal effect.

Chain of M-phase phosphoprotein 8 (Homo sapiens) (Q99549 whole entry, looked up): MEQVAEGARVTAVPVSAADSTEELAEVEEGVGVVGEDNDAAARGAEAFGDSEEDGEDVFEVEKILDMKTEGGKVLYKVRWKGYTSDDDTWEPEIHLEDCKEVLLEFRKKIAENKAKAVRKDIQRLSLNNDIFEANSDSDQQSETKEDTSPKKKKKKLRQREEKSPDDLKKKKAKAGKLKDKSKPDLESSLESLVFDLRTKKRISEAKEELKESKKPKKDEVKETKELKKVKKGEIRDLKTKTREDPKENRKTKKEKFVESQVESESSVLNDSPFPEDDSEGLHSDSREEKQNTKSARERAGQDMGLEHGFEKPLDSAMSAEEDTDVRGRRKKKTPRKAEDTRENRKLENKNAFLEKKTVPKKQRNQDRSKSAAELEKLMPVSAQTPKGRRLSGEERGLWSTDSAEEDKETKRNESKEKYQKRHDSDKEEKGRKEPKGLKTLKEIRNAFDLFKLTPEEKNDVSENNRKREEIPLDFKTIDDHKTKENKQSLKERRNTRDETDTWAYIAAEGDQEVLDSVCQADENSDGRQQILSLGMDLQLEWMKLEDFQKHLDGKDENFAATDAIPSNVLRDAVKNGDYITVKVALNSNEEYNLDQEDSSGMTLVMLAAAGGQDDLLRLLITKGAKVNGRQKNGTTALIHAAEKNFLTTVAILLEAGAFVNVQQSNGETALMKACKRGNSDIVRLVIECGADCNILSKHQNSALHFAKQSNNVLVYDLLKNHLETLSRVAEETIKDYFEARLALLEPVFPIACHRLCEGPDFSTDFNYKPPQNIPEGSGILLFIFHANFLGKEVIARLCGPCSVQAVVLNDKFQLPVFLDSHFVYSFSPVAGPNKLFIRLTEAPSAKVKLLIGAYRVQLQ

Row | SMILES | Potency
1 | CC1(C)CCC2=C(O1)c1ccccc1C(=O)C2=O | inactive
2 | O=c1c(-c2ccc(O)cc2)coc2cc(O)ccc12 | inactive
3 | NC(N)=Nc1nc(CSCC/C(N)=N/S(N)(=O)=O)cs1 | inactive
4 | NCCS | inactive
5 | COC(=O)[C@@H]1[C@H]2C[C@H]3c4[nH]c5ccccc5c4CCN3C[C@@H]2CC[C@@H]1O | inactive
6 | C[N+](C)(C)CCCCCC[N+](C)(C)C | inactive
7 | Clc1ccc(Cn2c(CN3CCCC3)nc3ccccc32)cc1 | inactive
8 | CC(=O)O[C@]1(C(C)=O)CC[C@H]2[C@@H]3C=C(Cl)C4=CC(=O)[C@@H]5C[C@@H]5[C@]4(C)[C@H]3CC[C@@]21C | inactive
9 | O=C1NC(=O)C(c2ccccc2)(c2ccccc2)N1 | inactive
10 | CCN(CC)C(=O)c1ccc(O)c(OC)c1 | inactive
11 | O=C1NCC2(CCN(CCc3ccccc3)CC2)O1 | inactive
12 | CC(=O)CCCCn1c(=O)c2c(ncn2C)n(C)c1=O | inactive
13 | CCN(CC)CCOC(=O)c1ccc(N)cc1 | inactive
14 | CN(C)CCC(c1ccccc1)c1ccccn1 (centres undefined) | inactive
15 | CCCCCN(C)CCC(O)(P(=O)(O)O)P(=O)(O)O | inactive
16 | CC/C(=C(\c1ccccc1)c1ccc(OCCN(C)C)cc1)c1ccccc1 | 17.8 µM (active)
17 | COc1ccccc1N1CCN(CCCNc2cc(=O)n(C)c(=O)n2C)CC1 | inactive
18 | O=C(NCCN1CCOCC1)c1ccc(Cl)cc1 | inactive
19 | CC(=O)N[C@@H](CS)C(=O)O | inactive
20 | CC(C)OC(=O)C(C)(C)Oc1ccc(C(=O)c2ccc(Cl)cc2)cc1 | inactive
21 | CCN1CCC[C@H]1CNC(=O)c1cc(S(N)(=O)=O)ccc1OC | inactive
22 | COc1cccc(-c2cc(=O)c3ccccc3o2)c1N | inactive
23 | CC1=C(/C=C/C(C)=C/C=C/C(C)=C/C(=O)Nc2ccc(O)cc2)C(C)(C)CCC1 | inactive
24 | CCN(CC)CCNC(=O)c1ccc(N)cc1 | inactive
25 | CC(=O)c1ccc(S(=O)(=O)NC(=O)NC2CCCCC2)cc1 | inactive
26 | Cc1cccc(C)c1OCC(C)N (centres undefined) | inactive
27 | O=c1cc(-c2ccc(O)cc2)oc2cc(O)cc(O)c12 | inactive
28 | CCCCC1C(=O)N(c2ccccc2)N(c2ccccc2)C1=O | inactive
29 | CCCNC(=O)NS(=O)(=O)c1ccc(Cl)cc1 | inactive

Source: PubChem BioAssay (NCATS)
